This passage reports Potency and activation results from PubChem BioAssay (Tox21).

SMILES strings stand for the structures. Inconclusive results are not listed. A call without a number means that no potency is given here. A number with no mark means an inactive call. Calls of active or inactive are those of the source. Calls follow the shape of the full dose curve.

In the assay the target is D(2) dopamine receptor (Homo sapiens) (UniProt P14416). Nature of the assay: Dopamine D2 receptor (DRD2) small molecule agonists, cell-based qHTS assay (AID 1963594). Also: nearly all actives have a fitted effect of over 35% in size. To be noted: HEK293-DRD2 cAMP HTRF, agonist mode, 30 min; series mostly up to 92.4 µM. The source says: National Center for Advancing Translational Sciences [NCATS]
Sequence of D(2) dopamine receptor (Homo sapiens) (P14416 whole entry, looked up): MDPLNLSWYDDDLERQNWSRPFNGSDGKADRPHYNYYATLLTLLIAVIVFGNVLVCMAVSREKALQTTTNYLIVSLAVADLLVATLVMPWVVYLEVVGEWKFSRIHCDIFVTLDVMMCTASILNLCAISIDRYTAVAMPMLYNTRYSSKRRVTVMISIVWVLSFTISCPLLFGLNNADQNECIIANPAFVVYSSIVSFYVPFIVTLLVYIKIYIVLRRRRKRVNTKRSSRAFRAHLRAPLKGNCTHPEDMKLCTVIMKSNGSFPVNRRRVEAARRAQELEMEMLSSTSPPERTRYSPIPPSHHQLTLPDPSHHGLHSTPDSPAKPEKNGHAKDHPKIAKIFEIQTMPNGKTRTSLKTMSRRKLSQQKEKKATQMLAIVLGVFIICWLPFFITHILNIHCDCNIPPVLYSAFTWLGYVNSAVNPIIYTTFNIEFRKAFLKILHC
Division of Preclinical Innovation [DPI]
U.S. Environmental Protection Agency [EPA]
National Institutes of Environmental Health Sciences [NIEHS]
National Toxicology Program [NTP]
U.S. Food and Drug Administration [FDA]
DRD2 is the D2 subtype of the dopamine receptor, which is coupled to Gi subtype of G protein-coupled receptor. This G protein-coupled receptor inhibits adenylyl cyclase activity. The DRD2-HEK293 cell line stably expressing D2 dopamine receptor can be used for screening agonists and antagonists of interactions between D2 and its ligands. The Hek293-DRD2 cAMP assay is based on HTRF technology. It measures changes of cAMP accumulation in response to Gi coupled GPCR activation or inhibition.
Tox21 Assay Protocol Summary:
DRD2-Hek293 cells were dispensed at 600 cells/3uL/well in 1536-well white plates using a Multidrop Dispenser. After the assay plates were incubated at a 37 C/5% CO2 incubator for 24 h, 1 uL of Ro20-1724 at final concentration of 0.1 mM was transferred to the assay plate by a Flying Reagent Dispenser. Following Ro20-1724 addition, 23 nL of compound dissolved in DMSO, positive controls or DMSO only was added to the assay plates via Wako pintool station. The assay plates were incubated at room temperature for 10 min. Next, 1 uL of NKH477 at 200nM was added into the plates. After the assay plates were incubated at room temperature for an additional 30 min, 2.5 ul/well of cAMP-d2 and 2.5 ul/well of anti-cAMP-cryptate were added respectively into the assay plates using a Flying Reagent Dispenser. The plates were incubated at room temperature for 1 h. The fluorescence intensity in the plates was measured at 340 nm excitation and 665 & 620 nm emission by an Envision plate reader.
Turning to `CN(C)CCCOC1(Cc2ccccc2)CCCCCC1`, the Potency entry is “inactive”.

`N#CC1(N)CCCCC1`: the Potency entry is “inactive”.

In the case of `CCCCC(CC)CN` (stereo not given), the Potency entry was “inactive”.

Regarding `C[Si]1(C)N[Si](C)(C)N[Si](C)(C)N1`, the Potency entry was “inactive”.

In the case of `CCCCC/C=C/CC1CC(=O)OC1=O` (stereo not given), the Potency result was “inactive”.

For the molecule `CCc1nnc(NS(=O)(=O)c2ccc(N)cc2)s1`, the Potency result is “inactive”.

Regarding `C=CCOc1c(Br)cc(Br)cc1Br`, the Potency entry is “inactive”.

`NCC(=O)O`: the activation is 4.26% [at 19 µM].

As to `C=CC(=O)OCC1CCCO1` (stereo not given), the Potency result was “inactive”.

Consider `O=C(O)c1ccccc1C(=O)Nc1ccc(S(=O)(=O)Nc2nccs2)cc1`, for which the Potency entry is “inactive”.

Consider `CCCCCCCC[P+](CCCCCCCC)(CCCCCCCC)CCCCCCCC`, for which the Potency result is “inactive”.

On to `CCCCCCCCCCCCN1CCOCC1`, for which the Potency entry was “inactive”.

Regarding `Nc1c2c(nc3ccccc13)CCCC2O` (stereo not given), the Potency entry was “inactive”.

`CCCCCCCC/C=C\CCCCCCCC(=O)OC`: the Potency entry is “inactive”.

`NS(=O)(=O)c1cc2c(cc1C(F)(F)F)NCNS2(=O)=O`: the Potency result is “inactive”.

With `CC12CCC(CC1=O)C2(C)C` (stereo not given), the Potency entry is “inactive”.

Consider `O=C(O)Cc1ccc2c(c1)C(=O)c1ccccc1CO2`, for which the Potency entry was “inactive”.

For the molecule `CN(C)CCN1CCOCC1`, the Potency entry is “inactive”.

As to `CC(=O)N/N=C/c1ccc([N+](=O)[O-])o1`, the Potency result is “inactive”.

With `O=C1CCCCCCCCCCC(=O)OCCO1`, the Potency result is “inactive”.

As to `CC(O)c1ccccc1` (stereo not given), the Potency result was “inactive”.

On to `CNC(=O)c1ccccc1`, for which the Potency entry is “inactive”.

As for `c1ccc([C@H]2CN3CCSC3=N2)cc1`, the Potency entry was “inactive”.

Regarding `O=C(O)c1cccc(N(Cc2cccnc2)c2ccc(OC(F)F)c(OC(F)F)c2)c1`, the Potency result is “inactive”.

As for `COC(=O)c1cc(C(=O)OC)cc(S(=O)(=O)O)c1`, the Potency entry is “inactive”.

On to `OC1OCCOC1O` (stereo not given), for which the Potency result was “inactive”.

`CCC(C=O)CC`: the Potency entry was “inactive”.

As for `S=c1[nH][nH]c(=S)s1`, the Potency entry is “inactive”.

As for `OCCNCc1ccccc1`, the Potency result is “inactive”.

Turning to `CC(C)[N+](C)(C)CC(O)COc1cccc2ccccc12` (stereo not given), the Potency entry was “inactive”.

With `CNS(=O)(=O)Cc1ccc2[nH]cc(CCN(C)C)c2c1`, the Potency result was “inactive”.

For `CC(C)(C)C(=O)O`, the Potency entry is “inactive”.

Turning to `NC(=O)NC(=O)Cc1ccccc1`, the Potency entry is “inactive”.

Turning to `C/C(=C\C(C)CC(C)CC(C)C)C1CC(=O)OC1=O` (stereo not given), the Potency entry is “inactive”.

With `CN(C(=O)CCCOc1ccc2[nH]c(=O)ccc2c1)C1CCCCC1`, the Potency entry was “inactive”.

Take `CCOC(=O)C1=NOC(c2ccccc2)(c2ccccc2)C1`: the Potency entry was “inactive”.

In the case of `Cc1nc2ccccn2c(=O)c1CCN1CCC(C(=O)c2ccc(F)cc2)CC1`, the Potency result is “inactive”.

Take `OCCN(CCO)CCN(CCO)CCO`: the Potency entry is “inactive”.

Take `CCO[Si](CC)(OCC)OCC`: the Potency result was “inactive”.

As for `O=Cc1ccc(F)c(Br)c1`, the Potency result was “inactive”.
